Sampled rows, rich in hits. Any-hit rate of the full collection: about 31%.
PLAP activator: activates human placental alkaline phosphatase; 96,000 compounds, 1.2% hits; P05187; AID 696; activation fold at 20 µM; purified PLAP enzyme, luminescent substrate read-out; active compounds read high; in the data active means activation fold above about 2
CYP2C19 activ: cytochrome P450 2C19 (human) activation; P33261; recombinant CYP2C19, luciferin-H EGE luminescence; active compounds read high; 0 = fully inhibited enzyme, 1 = untreated enzyme; activation factor at 5 µM; 96,000 tested, under 10 active; AID 1025;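 active means activation factor of at least 2 at 5 µM in the primary screen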;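 further: 0 = wells with 2.5 mM tranylcypromine and 1 = vehicle-only wells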
Target sequence (P33261 whole entry, looked up): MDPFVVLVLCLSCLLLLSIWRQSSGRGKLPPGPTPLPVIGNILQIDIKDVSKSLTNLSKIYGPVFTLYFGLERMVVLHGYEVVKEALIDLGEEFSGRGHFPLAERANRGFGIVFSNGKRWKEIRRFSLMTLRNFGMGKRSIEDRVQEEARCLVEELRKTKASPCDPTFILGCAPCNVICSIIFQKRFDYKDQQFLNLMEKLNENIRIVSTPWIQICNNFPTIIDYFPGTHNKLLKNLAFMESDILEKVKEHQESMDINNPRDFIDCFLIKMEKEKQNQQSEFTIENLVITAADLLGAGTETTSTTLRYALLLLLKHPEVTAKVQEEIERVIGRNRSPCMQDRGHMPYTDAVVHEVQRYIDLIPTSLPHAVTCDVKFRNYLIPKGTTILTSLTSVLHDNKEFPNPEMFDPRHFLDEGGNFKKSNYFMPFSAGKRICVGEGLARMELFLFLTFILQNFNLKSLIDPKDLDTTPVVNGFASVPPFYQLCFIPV
CYP2C9 inhib: blocks human cytochrome P450 2C9. 96,000 compounds, 20% hits. CYP2C9 Supersomes, luciferin-H conversion, luminescence. AID 777. inhibition, % at 5 µM. P11712;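 active means blocking of liver enzyme CYP2C9 beyond about 50% at 5 µM, limit read from the data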
CYP2C19 inhib: inhibitors of human CYP2C19; P33261; CYP2C19 Supersomes, luciferin-H EGE luminescence, 30 min; inhibition, % at 5 µM; 96,000 compounds, 21% hits; AID 778;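 active means CYP2C19 inhibition above a set limit at 5 µM in the primary screen, cut at about 50% in these data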;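 further: plate controls were negative control wells for no effect and 2.5 mM tranylcypromine positive control for full effect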
CYP2C9 act: CYP2C9 (human) activation. 96,000 compounds, 1.4% hits. activation factor at 5 µM. AID 1024. recombinant CYP2C9, luciferin-H conversion, luminescence; active compounds read high; factor 1 = untreated enzyme, 0 = blocked. P11712;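 active means activation factor of 2 or more for CYP2C9 at a 5 µM dose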;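 further: 0 = sulfaphenazole-blocked wells and 1 = vehicle-only wells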
Numbers without * were called inactive.

What do the screens show for `Cc1ccc2[nH]c(=O)c(C3C(C#N)=C(N)Oc4c3ccc3cccnc43)cc2c1` (centres undefined)?
PLAP activator: 2.2*; CYP2C19 activ: 1.1; CYP2C9 inhib: 62*; CYP2C19 inhib: -14; CYP2C9 act: 0.4

What do the screens show for `Cc1ccc2[nH]c(=O)c(CN(CC3CCCO3)C(=O)c3ccco3)cc2c1` (centres undefined)?
PLAP activator: 0.9; CYP2C19 activ: 0.9; CYP2C9 inhib: 5; CYP2C19 inhib: 12; CYP2C9 act: 0.9

What do the screens show for `CN(C)c1nc(Nc2ccc(Cl)cc2)nc(OCC#N)n1`?
PLAP activator: 1.2; CYP2C19 activ: 1.1; CYP2C9 inhib: 4; CYP2C19 inhib: -7; CYP2C9 act: 1

Results for Cc1cnc(C(=O)OCC(=O)c2csc(N3CCCCC3)n2)cn1 ?
PLAP activator: 1.2; CYP2C19 activ: 1; CYP2C9 inhib: 20; CYP2C19 inhib: 1; CYP2C9 act: 0.8

Results for Cc1cc(C(=O)N2CCN(c3ccccn3)CC2)no1 ?
PLAP activator: 0.9; CYP2C19 activ: 0.7; CYP2C9 inhib: -4; CYP2C19 inhib: 26; CYP2C9 act: 1

What do the screens show for `COc1ccc([N+](=O)[O-])cc1NC(=O)CC(C)c1ccccc1` (centres undefined)?
PLAP activator: 0.9; CYP2C19 activ: 0.3; CYP2C9 inhib: -48; CYP2C19 inhib: 72*; CYP2C9 act: 1.5

How did CCOC(=O)c1ccc(S(=O)(=O)N2CCN(CC(=O)NC(=O)NC3CCCCC3)CC2)cc1 do in these assays?
PLAP activator: 1.6; CYP2C19 activ: 0.8; CYP2C9 inhib: 60*; CYP2C19 inhib: 16; CYP2C9 act: 0.4

How did Cn1c(Oc2ccccc2)c(C=O)c2ccccc21 do in these assays?
PLAP activator: 0.8; CYP2C19 activ: 0.5; CYP2C9 inhib: -59; CYP2C19 inhib: 47; CYP2C9 act: 1.6

Results for CC1CC(C)CN(c2ccc(C(=O)OCC(=O)NC3CCCc4ccccc43)cc2[N+](=O)[O-])C1 (centres undefined) ?
PLAP activator: 0.9; CYP2C19 activ: 0.8; CYP2C9 inhib: 52*; CYP2C19 inhib: 22; CYP2C9 act: 0.5

Results for C#CCOC(=O)Nc1ccc(=O)n(Cc2c(Cl)cccc2Cl)c1 ?
PLAP activator: 1; CYP2C19 activ: 0.5; CYP2C9 inhib: 69*; CYP2C19 inhib: 54*; CYP2C9 act: 0.3

Results for O=C(CCn1nc(-c2ccccc2)ccc1=O)N1CCOCC1 ?
PLAP activator: 1; CYP2C19 activ: 0.7; CYP2C9 inhib: -4; CYP2C19 inhib: 26; CYP2C9 act: 1

How did Cc1cc(C)nc(NC(=O)c2ccc(C)c([N+](=O)[O-])c2)n1 do in these assays?
PLAP activator: 0.9; CYP2C19 activ: 1; CYP2C9 inhib: 13; CYP2C19 inhib: 4; CYP2C9 act: 0.9

Results for Cc1ccc(O)c(-c2cc(C(=O)NCc3ccncc3)[nH]n2)c1 ?
PLAP activator: 2.9*; CYP2C19 activ: 0.3; CYP2C9 inhib: 96*; CYP2C19 inhib: 75*; CYP2C9 act: 0

What do the screens show for `CCc1ccc(C(=O)NC(CC(C)C)C(=O)O)cc1` (centres undefined)?
PLAP activator: 1.1; CYP2C19 activ: 1.1; CYP2C9 inhib: -27; CYP2C19 inhib: -14; CYP2C9 act: 1.3

What do the screens show for `Cc1cccnc1NC(=O)Cn1nc(C)c([N+](=O)[O-])c1C`?
PLAP activator: 0.9; CYP2C19 activ: 0.6; CYP2C9 inhib: -1; CYP2C19 inhib: 43; CYP2C9 act: 1

What do the screens show for `c1ccc(SCc2nc(-c3ccncc3)no2)cc1`?
PLAP activator: 1.2; CYP2C19 activ: 0; CYP2C9 inhib: 83*; CYP2C19 inhib: 96*; CYP2C9 act: 0.2

How did CC1Cc2ccccc2N1C(=O)CSc1nnc(Cc2ccccc2)n1CCc1ccccc1 (centres undefined) do in these assays?
CYP2C19 activ: 0.1; CYP2C9 inhib: 93*; CYP2C19 inhib: 92*; CYP2C9 act: 0.1

What do the screens show for `O=C(NCN1CCc2ccccc2C1)c1ccccc1`?
PLAP activator: 1; CYP2C19 activ: 0.2; CYP2C9 inhib: 20; CYP2C19 inhib: 81*; CYP2C9 act: 0.8

Results for CC1(C(=O)NC2CCCC2)CCC(=O)N1Cc1ccc2c(c1)OCO2 (centres undefined) ?
PLAP activator: 1; CYP2C19 activ: 0.9; CYP2C9 inhib: 40; CYP2C19 inhib: 6; CYP2C9 act: 0.6

Results for CCC(CC)C(=O)Nc1cccc(C(=O)Nc2nccs2)c1 ?
PLAP activator: 1; CYP2C19 activ: 1; CYP2C9 inhib: 16; CYP2C19 inhib: -1; CYP2C9 act: 0.8

How did Clc1ccc(NCc2nnc3n2CCCCC3)cc1 do in these assays?
PLAP activator: 0.9; CYP2C19 activ: 0.5; CYP2C9 inhib: 2; CYP2C19 inhib: 55*; CYP2C9 act: 1

What do the screens show for `CCC(c1nnnn1Cc1ccco1)N(Cc1ccccc1OC)Cc1cc2cc(C)ccc2[nH]c1=O` (centres undefined)?
PLAP activator: 1.3; CYP2C19 activ: 0.5; CYP2C9 inhib: 51*; CYP2C19 inhib: 49; CYP2C9 act: 0.5

Results for COC(=O)Cn1c(CCS(=O)(=O)c2ccc(C)c(C)c2)nc2ccccc21 ?
PLAP activator: 0.9; CYP2C19 activ: 0.4; CYP2C9 inhib: -16; CYP2C19 inhib: 61*; CYP2C9 act: 1.2

How did N#CC1=C(Nc2ccccc2)SC=C(c2ccc(Br)cc2)N=C1N1CCOCC1 do in these assays?
PLAP activator: 1; CYP2C19 activ: 1; CYP2C9 inhib: -20; CYP2C19 inhib: -2; CYP2C9 act: 1.2

Results for CSc1nnnn1CCn1nnnc1SC ?
PLAP activator: 1; CYP2C19 activ: 1.2; CYP2C9 inhib: 10; CYP2C19 inhib: -16; CYP2C9 act: 0.9

Results for CCN1C(=O)/C(=C/N2CC(C)CC(C)C2)SC1=S (centres undefined) ?
PLAP activator: 0.9; CYP2C19 activ: 0.7; CYP2C9 inhib: 14; CYP2C19 inhib: 32; CYP2C9 act: 0.9

Results for O=C(CN1C(=O)C2C3C=CC(C3)C2C1=O)N1CC=C(c2ccccc2)CC1 (centres undefined) ?
PLAP activator: 1.3; CYP2C19 activ: 1.2; CYP2C9 inhib: -16; CYP2C19 inhib: -16; CYP2C9 act: 1.2

What do the screens show for `CCOC(=O)CC(Nc1nc(N2CCOCC2)nc(N2CCOCC2)n1)c1ccccc1Cl` (centres undefined)?
PLAP activator: 1.4; CYP2C19 activ: 0.3; CYP2C9 inhib: 53*; CYP2C19 inhib: 68*; CYP2C9 act: 0.5

Results for O=C(Nn1c(=O)[nH]c2ccsc2c1=O)c1ccccc1 ?
PLAP activator: 1; CYP2C19 activ: 1.2; CYP2C9 inhib: -13; CYP2C19 inhib: -15; CYP2C9 act: 1.1

Results for O=C1CC(c2ccccc2)Cc2nc(NCc3ccco3)ncc21 (centres undefined) ?
PLAP activator: 0.8; CYP2C19 activ: 0.5; CYP2C9 inhib: 51*; CYP2C19 inhib: 45; CYP2C9 act: 0.5

How did O=C(NC1CCCCC1)Sc1ccc(Cl)cc1 do in these assays?
PLAP activator: 1.1; CYP2C19 activ: 0.8; CYP2C9 inhib: 42; CYP2C19 inhib: 20; CYP2C9 act: 0.6

How did COc1cccc(/C=N/n2c(SC)nnc2-c2ccccc2)c1OC do in these assays?
PLAP activator: 1.4; CYP2C19 activ: 0.1; CYP2C9 inhib: 91*; CYP2C19 inhib: 91*; CYP2C9 act: 0.1

Bioassay records from PubChem.
